# Source: PubChem BioAssay (NCATS)
# Where “and” joins values, the source holds several entries; their conditions need not be identical. Equal values may be shown once. Inconclusive results are not listed. More than one record can exist for a structure, and the calls need not agree. A number with no mark means an inactive call. Calls of active or inactive are those of the source. Calls follow the shape of the dose curve; as a rule, active = well fitted curve in the direction sought with a large enough effect; inconclusive = small, poorly fitted or top-dose-only effect, or another doubt; inactive = no such curve, though single readings can be large; an effect the other way counts as inactive or inconclusive.
# Key:
# Hek293T = test: Primary qHTS to identify gynecologic anti-cancer compounds using libraries of approved drugs and bioactive compounds (AID 1345084); conditions: Gynecologic cancer cell panel viability, ATPlite luminescence, 48 h, control line for the selectivity index; series mostly up to 57.5 µM; also: nearly all actives have a fitted effect of over 55% in size
# Procedure, shortened: (§1)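 Five-concentration response, 48 h; readout is ATP-driven luciferase luminescence.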
# JEG-3 = test: as above; conditions: Gynecologic cancer cell panel viability, ATPlite luminescence, 48 h; series mostly up to 57.5 µM
# Procedure, shortened: as §1
# OV90 = test: as above; conditions: Gynecologic cancer cell panel viability, ATPlite luminescence, 48 h; series mostly up to 57.5 µM
# Procedure, shortened: as §1
# SKOV3 = test: as above; conditions: Gynecologic cancer cell panel viability, ATPlite luminescence, 48 h; series mostly up to 57.5 µM
# Procedure, shortened: as §1
# Tov-21-G = test: as above; conditions: Gynecologic cancer cell panel viability, ATPlite luminescence, 48 h; series mostly up to 57.5 µM
# Procedure, shortened: as §1
# Tov112D = test: as above; conditions: Gynecologic cancer cell panel viability, ATPlite luminescence, 48 h; series mostly up to 57.5 µM
# Procedure, shortened: as §1
# [1] = Drug repurposing screens with cells derived from glioblastoma tumor samples (AID 1345199); conditions: GBM patient neurospheres viability, ATP luminescence, 48 h; also: nearly all actives have a fitted effect of over 40% in size; as to activity, negative = cell killing: % is scaled to controls: 0 for no effect and ±100 for the full control effect
# Procedure, shortened: (§2)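 Primary testing used CD133+ neurospheres from four GBM patients, seven concentrations, 48 h exposure and ATP-based viability; confirmation added three slower-growing patient lines.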
# PA-1 = test: Primary qHTS to identify gynecologic anti-cancer compounds using libraries of approved drugs and bioactive compounds (AID 1345084); conditions: Gynecologic cancer cell panel viability, ATPlite luminescence, 48 h; series mostly up to 57.5 µM; also: nearly all actives have a fitted effect of over 55% in size
# Procedure, shortened: as §1
# astro = test: Drug repurposing screens with cells derived from glioblastoma tumor samples (AID 1345199); conditions: viability, ATP luminescence, 48 h; series mostly up to 45.9 µM; also: nearly all actives have a fitted effect of over 40% in size; as to activity, negative = cell killing: % is scaled to controls: 0 for no effect and ±100 for the full control effect
# Procedure, shortened: as §2
# [2] = qHTS assay to identify inhibitors of the type 1 interferon - major histocompatibility complex class I in skeletal muscle: Counter screen cell viability and HiBit confirmation (AID 1347412); conditions: iHSKM muscle cells + IFN-b, HiBiT or CellTiter-Glo, 24 h; Potency: HiBiT; Viability, at 45.9 µM (top of the series); also: nearly all actives have a fitted effect of over 60% in size
# Procedure, shortened: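 Myoblasts (C25cl48, HLA-B HiBiT) seeded in medium without dexamethasone, IFN-b 4 ng/ml added except unstimulated columns; 1 hr later compounds pinned (12-pt 1:3, top 46 uM final). Incubated 24 hrs, lysed 10 min, luminescence measured.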
# [3] = at 45.9 µM (top of the series), tumour line B
# [4] = at 45.9 µM (top of the series), tumour line D
# [5] = at 46 µM (top of the series), tumour line A
# [6] = at 46.1 µM (top of the series), tumour line C
# [7] = at 20 µM (top of the series), tumour line C
# [8] = at 21.2 µM (top of the series), tumour line B
# [9] = at 21.2 µM (top of the series), tumour line D
# Potency is read from the fitted curve at half-maximal effect.
smiles,measurement,setting,value
O=C(O)C(Cc1cc(I)c(O)c(I)c1)c1ccccc1 (configuration not stated),Potency,Hek293T,inactive
same,Potency,JEG-3,inactive
same,Potency,OV90,inactive
same,Potency,SKOV3,inactive
same,Potency,Tov-21-G,inactive
same,Potency,Tov112D,inactive
same,"activity, negative = cell killing",[1]; [3],4.75%
same,"activity, negative = cell killing",[1]; [4],-5.57%
same,"activity, negative = cell killing",[1]; [5],-25.7%
same,"activity, negative = cell killing",[1]; [6],-25.5%
CCN(CC)CCOC(=O)C(Cc1cccc2ccccc12)CC1CCCO1 (configuration not stated),Potency,Hek293T,inactive
same,Potency,JEG-3,inactive
same,Potency,PA-1,inactive
same,Potency,Tov-21-G,inactive
same,Potency,Tov112D,inactive
same,"activity, negative = cell killing",[1]; [7],6.25%
same,"activity, negative = cell killing",[1]; [8],-13.3%
same,"activity, negative = cell killing",[1]; [9],-13.7%
same,Potency,[1]; tumour line A,11.2 µM (active)
same,Potency,astro,inactive
CN(C)CCC[C@@]1(c2ccc(F)cc2)OCc2cc(C#N)ccc21,Potency,Hek293T,inactive
same,Potency,JEG-3,inactive
same,Potency,PA-1,inactive
same,Potency,SKOV3,inactive
same,Potency,Tov-21-G,inactive
same,Potency,Tov112D,inactive
same,"activity, negative = cell killing",[1]; [3],11.5%
same,"activity, negative = cell killing",[1]; [4],-13.7%
same,"activity, negative = cell killing",[1]; [5],-29.3%
same,"activity, negative = cell killing",[1]; [6],2.89%
same,Potency,astro,inactive
CCOC(=O)[C@H](CCc1ccccc1)N[C@@H](C)C(=O)N1[C@H](C(=O)O)C[C@H]2CCCC[C@@H]21,"activity, negative = cell killing",[1]; [4],2.82%
same,"activity, negative = cell killing",[1]; [5],-15.6%
same,"activity, negative = cell killing",[1]; [6],1.22% and -4.13%
same,Potency,astro,inactive
CCN(CC)CCOc1ccc2c(c1)C(=O)c1cc(OCCN(CC)CC)ccc1-2,Potency,OV90,12.6 µM (active)
same,Potency,Tov-21-G,22.4 µM (active)
same,Potency,astro,inactive
CN1CCC[C@@H]1CCO[C@](C)(c1ccccc1)c1ccc(Cl)cc1,Potency,JEG-3,20 µM (active)
same,Potency,OV90,11.2 µM (active)
same,Potency,SKOV3,22.4 µM (active)
CN(C)CCOC(c1ccc(Cl)cc1)c1ccccn1 (configuration not stated),Potency,JEG-3,inactive
same,"activity, negative = cell killing",[1]; [3],-15.3%
same,"activity, negative = cell killing",[1]; [4],-15.7%
same,"activity, negative = cell killing",[1]; [6],3.84%
same,Potency,[1]; tumour line A,15.8 µM (active)
same,Potency,astro,inactive
Cc1cc(CC(=O)O)c(C)n1-c1ccc(Cl)cc1,Potency,JEG-3,inactive
same,Potency,OV90,inactive
same,Potency,PA-1,inactive
same,Potency,SKOV3,inactive
same,Potency,Tov-21-G,inactive
same,Potency,Tov112D,inactive
same,"activity, negative = cell killing",[1]; [3],-14.5%
same,"activity, negative = cell killing",[1]; [4],3.83%
same,Potency,[1]; tumour line A,25.1 µM (active)
same,Potency,astro,inactive
NC(N)=NCc1cccc(I)c1,"activity, negative = cell killing",[1]; [3],-24.3% and -14.8%
same,Potency,[1]; tumour line A,12.6 µM (active)
same,Potency,astro,inactive
CC[C@]12CCCN3CCc4c(n(c5ccccc45)C(=O)C1)[C@@H]32,Potency,JEG-3,inactive
same,Potency,OV90,inactive
same,Potency,PA-1,20 µM (active)
same,Potency,Tov112D,28.2 µM (active) and 31.6 µM (active)
same,"activity, negative = cell killing",[1]; [8],-16.8%
same,"activity, negative = cell killing",[1]; [9],-29.4%
same,Potency,[1]; tumour line A,6.31 µM (active)
O=C(CCCN1CC=C(n2c(=O)[nH]c3ccccc32)CC1)c1ccc(F)cc1,Potency,Hek293T,inactive
same,Potency,JEG-3,inactive
same,Potency,Tov-21-G,inactive
same,Potency,Tov112D,inactive
same,"activity, negative = cell killing",[1]; [3],-17.1%
same,"activity, negative = cell killing",[1]; [4],-15%
same,"activity, negative = cell killing",[1]; [6],-24.6%
same,Potency,[1]; tumour line A,10 µM (active)
same,Potency,astro,inactive
Cc1ccc(O)c([C@H](CCN(C(C)C)C(C)C)c2ccccc2)c1,Potency,Hek293T,inactive
same,Potency,PA-1,inactive
same,Potency,SKOV3,inactive
same,Potency,Tov-21-G,inactive
same,Potency,Tov112D,inactive
same,"activity, negative = cell killing",[1]; [3],-18%
same,"activity, negative = cell killing",[1]; [6],-1.49%
same,Potency,[1]; tumour line A,3.98 µM (active)
same,Potency,astro,inactive
CN1CCN(CCC(=O)N2c3ccccc3Sc3ccc(C(F)(F)F)cc32)CC1,Potency,OV90,15.8 µM (active)
same,Potency,astro,inactive
CCCCCCCCNC(C)C(O)c1ccc(SC(C)C)cc1 (configuration not stated),Potency,Tov112D,inactive
O=c1[nH]c(=O)n([C@H]2C[C@H](O)[C@@H](CO)O2)cc1F,Potency,Hek293T,inactive
same,Potency,OV90,7.94 µM (active)
same,Potency,SKOV3,7.94 µM (active)
same,Potency,Tov112D,1 µM (active)
same,"activity, negative = cell killing",[1]; [6],-17.1%
same,Potency,[1]; tumour line A,0.891 µM (active)
CC(=C(CCOC(=O)C(C)C)SSC(CCOC(=O)C(C)C)=C(C)N(C=O)Cc1cnc(C)nc1N)N(C=O)Cc1cnc(C)nc1N,Potency,JEG-3,inactive
same,Potency,OV90,inactive
same,Potency,PA-1,inactive
same,Potency,SKOV3,inactive
same,Potency,Tov-21-G,inactive
same,Potency,Tov112D,inactive
same,"activity, negative = cell killing",[1]; [3],1.68%
same,"activity, negative = cell killing",[1]; [4],3.5%
same,"activity, negative = cell killing",[1]; [6],-16.1%
same,Potency,astro,inactive
CCC(CC)(CC(=O)Nc1cccc(/C=C/c2nc(C3CCC3)cs2)c1)C(=O)O,Potency,SKOV3,inactive
same,Potency,Tov112D,inactive
Oc1c(Cl)cc(Cl)c(Cl)c1Cc1c(O)c(Cl)cc(Cl)c1Cl,Potency,Hek293T,8.91 µM (active)
same,Potency,OV90,10 µM (active)
same,Potency,PA-1,11.2 µM (active)
same,Potency,Tov-21-G,inactive
Nc1nc(Cl)nc2c1ncn2[C@@H]1O[C@H](CO)[C@@H](O)[C@@H]1F,Potency,JEG-3,11.2 µM (active)
same,Potency,OV90,0.398 µM (active)
same,Potency,PA-1,1.26 µM (active)
same,Potency,Tov112D,0.316 µM (active)
same,Potency,astro,10 µM (active)
NC(N)=NN=C(/C=C/c1ccc([N+](=O)[O-])o1)/C=C/c1ccc([N+](=O)[O-])o1,Potency,OV90,15.8 µM (active)
same,Potency,PA-1,7.08 µM (active)
same,Potency,Tov-21-G,12.6 µM (active)
same,Potency,Tov112D,17.8 µM (active)
same,Potency,astro,22.4 µM (active)
C[C@H]1O[C@@H](O[C@H]2CC[C@@]3(C)[C@H](CC[C@@H]4[C@@H]3C[C@@H](O)[C@]3(C)[C@@H](C5=CC(=O)OC5)CC[C@]43O)C2)C[C@H](O)[C@@H]1O[C@H]1C[C@H](O)[C@H](O[C@H]2C[C@H](O)[C@H](O[C@@H]3O[C@H](CO)[C@@H](O)[C@H](O)[C@H]3O)[C@@H](C)O2)[C@@H](C)O1,Potency,Hek293T,0.355 µM (active)
same,Potency,OV90,1.58 µM (active)
same,Potency,PA-1,0.316 µM (active)
same,Potency,SKOV3,0.282 µM (active)
same,Potency,Tov-21-G,0.316 µM (active)
same,Potency,Tov112D,0.316 µM (active)
same,Potency,astro,0.316 µM (active)
same,Potency,[2],0.198 µM (active)
O=C(Nc1ccccc1)OCC(CN1CCCCC1)OC(=O)Nc1ccccc1 (configuration not stated),Potency,JEG-3,inactive
same,Potency,PA-1,inactive
same,Potency,Tov-21-G,inactive
same,Potency,Tov112D,inactive
same,"activity, negative = cell killing",[1]; [7],-1.96%
same,Potency,[1]; tumour line A,11.2 µM (active)
same,Potency,[1]; tumour line D,10 µM (active)
same,Potency,astro,inactive
CN=C(N)NCCC[C@H](N)C(=O)O,"activity, negative = cell killing",[1]; [3],-4.01% and -7.28% and -14.2%
same,"activity, negative = cell killing",[1]; [4],-19.7% and 0.377% and -12.4%
same,"activity, negative = cell killing",[1]; [5],-28.1%
same,"activity, negative = cell killing",[1]; [6],8.15% and -7.9% and -1.89%
same,Potency,astro,inactive
CC(C)n1c(/C=C/[C@@H](O)C[C@@H](O)CC(=O)O)c(-c2ccc(F)cc2)c2ccccc21,Potency,Hek293T,inactive
same,Potency,OV90,8.91 µM (active)
same,Potency,SKOV3,inactive
same,Potency,Tov-21-G,inactive
same,"activity, negative = cell killing",[1]; [3],-35.6%
same,"activity, negative = cell killing",[1]; [4],-90.6%
same,"activity, negative = cell killing",[1]; [6],-19.1%
same,Potency,[1]; tumour line A,11.2 µM (active)
O=C(Nc1ncc([N+](=O)[O-])s1)c1cccs1,Potency,JEG-3,inactive
same,Potency,OV90,20 µM (active)
same,Potency,SKOV3,inactive
same,Potency,astro,15.8 µM (active)
CCCCCCCCCCCCCC[N+](C)(C)Cc1ccccc1,Potency,SKOV3,22.4 µM (active)
same,Potency,Tov-21-G,20 µM (active)
same,Potency,Tov112D,14.1 µM (active)
same,Potency,astro,12.6 µM (active)
